# Bioassay records as filed in PubChem BioAssay.
# Most compounds without a hit are left out; they make up all but 4.5% or so of the library.
# TIM10 inh: growth inhibitors of TIM10 yeast strain. S. cerevisiae TIM10 strain growth, BacTiter-Glo luminescence, 24 h. inhibition, % at 10 µM. actives 1.4% (n = 330,000). AID 463195;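 active means inhibition of 40% or more at the single tested concentration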;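 further: wild-type TIM10 isogenic control strain grown at permissive 25 °C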
# tim23-1 inh: tim23-1 yeast growth inhibition; S. cerevisiae tim23-1 growth, BacTiter-Glo luminescence, 24 h; inhibition, % at 20 µM; actives 1.3% (n = 330,000); AID 463212;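 active means growth inhibition of the mutant yeast at or above 50%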;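 further: temperature-sensitive mutant grown at 25 °C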
# SKKanGAS inh: inhibitors of SKKanGAS S. pyogenes growth in kanamycin (SK-promoter or general growth effect); AID 1662; BacTiter-Glo, 6 h; inhibition, % at 7.5 µM; actives 1.3% (n = 300,000);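 active means mean replicate score, as percent of positive control median, at least 50; inconclusive means mean below 50 but one replicate at or above 50; inactive means mean and every replicate below 50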;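 further: strain carries kanamycin resistance gene driven by streptokinase promoter and grows in 40 µg/ml kanamycin; loss of luminescence reflects streptokinase promoter inhibition or plain growth inhibition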
# NALP3 yeast inh: inhibitors of NALP3 inflammasome in yeast | Yeast reconstituted NLRP3/ASC/caspase-1, beta-gal luminescence, 24 h | actives 0.39% (n = 330,000) | inhibition, % at 10 µM;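 active means inhibition of 50% or more; inactive means inhibition below 50%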
# PfHsp90 set2: reduces growth (ATP signal) of yeast expressing P. falciparum Hsp90; S. cerevisiae expressing PfHsp90, BacTiter-Glo ATP, 48 h; yeast lacking PDR1 and PDR3 efflux regulators; inhibition, % at 9.4 µM; AID 504621; actives 0.32% (n = 310,000);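 active means every replicate shows inhibition above about 80%, whatever the replicate mean, limit read from the data; inconclusive means mean inhibition reaches the set limit but some replicate falls short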
# tim10-1 inh: growth inhibitors of tim10-1 mutant yeast; S. cerevisiae tim10-1 ts strain growth, BacTiter-Glo, 24 h; inhibition, % at 20 µM; actives 2.2% (n = 330,000); AID 463190;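 active means inhibition of at least 40%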;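 further: mutant grown at 25 °C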
# tim10-1 confirm: tim10-1 yeast growth inhibition, confirmed; shares compounds with tim10-1 inh; S. cerevisiae tim10-1 ts strain growth, BacTiter-Glo, 24 h; inhibition, % at 20 µM; actives 56% (n = 7,400); AID 463213;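 active means inhibition of yeast growth at or above a set limit in either of two repeat tests at 20 µM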;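 further: tim10-1 mutant grown at permissive 25 °C to find synthetic lethal compounds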
# Hits are given with their value; . = inactive; ? = inconclusive; / = no result given.
SMILES,TIM10 inh,tim23-1 inh,SKKanGAS inh,NALP3 yeast inh,PfHsp90 set2,tim10-1 inh,tim10-1 confirm
COc1ccc(-c2cc(C)no2)cc1S(=O)(=O)NCCCN(C)Cc1ccccc1,.,.,.,.,.,.,/
CN1/C(=C/C2CC(=O)N(c3cccc4ccccc34)C2=O)C(C)(C)c2ccccc21 (centres undefined),.,.,.,.,.,51,39
COc1cc(/C=C/C(=O)OCC(=O)NC2CCS(=O)(=O)C2)ccc1OC(F)F (centres undefined),.,.,/,.,.,.,/
COc1ccc2cc3cc(C(=O)N4CCCC(C)C4)oc3nc2c1 (centres undefined),.,.,.,.,.,45,.
COC(=O)c1c(-c2ccc(Br)cc2)noc1N,.,.,.,.,/,46.5,.
COc1ccc(NC(=O)C2CCN(c3cc(C)nc(-c4ccccc4)n3)CC2)cc1,.,.,.,.,.,43,.
Cc1c(C(C)(C(=O)O)c2c(C)n(C)c3ccccc23)c2ccccc2n1C,.,.,.,.,/,.,/
Cc1ccnc(NC(=S)N2CCN(c3cccc(C(F)(F)F)c3)CC2)c1,.,.,68.3,.,.,42.7,.
C/C(=N\NC(=O)Cc1csc(N2CCOCC2)n1)c1ccc(Cl)c(Cl)c1,.,.,.,.,.,41,.
O=C(CN1CCC(n2nnc3cc(F)ccc32)CC1)N1CCCc2ccccc21,.,.,.,.,/,.,/
CCN(CC(=O)NC1CCS(=O)(=O)C1)S(=O)(=O)c1cc(Br)ccc1Br (centres undefined),.,.,.,.,.,.,/
O=C(O)C1CC2CCC1CC2 (centres undefined),/,/,/,/,.,/,/
Nc1nc(-c2ccccc2)nc(-c2ccccc2O)n1,.,.,.,.,.,.,/
CCc1ccc(/C=C2\Oc3cc(OC(=O)N4CCOCC4)ccc3C2=O)cc1,.,.,.,.,.,50,.
COc1ccc2c(c1)/C(=N/OC(=O)c1cccs1)CCC2,.,.,.,.,.,52.2,41.0
Cc1ccc(F)cc1NC(=S)NCCc1ccccc1,.,.,.,.,.,45,.
Cc1ccc(NC(=O)C(=O)NNC(=O)c2ccccc2C)cc1Cl,.,.,.,.,.,.,/
Cc1c(C(=O)Nc2nonc2-c2ccc(F)cc2)oc2ccc(F)cc12,.,.,57.1,.,.,44.3,.
CC1(C)CC(NC(=O)c2cc(COc3cccc(C(F)(F)F)c3)on2)CCO1 (centres undefined),.,.,.,.,.,48,.
Cc1ccc(S(=O)(=O)Nc2cccc3c2O[C@H](CN(C)C(=O)Nc2ccc(C(F)(F)F)cc2)[C@@H](C)CN([C@H](C)CO)C3=O)cc1,.,.,/,.,.,.,/
Cc1c(Br)c([N+](=O)[O-])nn1C(C)C(=O)N1CCCc2ccccc21 (centres undefined),.,.,.,.,.,40,37
C=CCNC(=O)/C(C#N)=C/c1ccc2c(c1)OCCO2,.,.,.,.,.,43,.
Cc1nn(-c2ccccc2)c2[nH]c(=O)c(CNCC3CCCO3)cc12 (centres undefined),.,.,.,.,.,.,/
CC1=C(C(=O)N2CCCCC2)C2(CCC(C)CC2)OC1=O (centres undefined),.,.,.,.,.,.,/
Cc1ccc(C)c(S(=O)(=O)N2CCN(C(=O)c3ccccc3Cc3ccccc3)CC2)c1,.,.,.,.,.,.,/
SMILES,TIM10 inh,tim23-1 inh,SKKanGAS inh,NALP3 yeast inh,PfHsp90 set2,tim10-1 inh,tim10-1 confirm
C=CCc1c(C)nc(-c2ccccc2)nc1N/N=C(\C)c1ccccc1,.,.,.,.,.,.,/
Cc1cc(Cl)ccc1OCC(=O)Nc1nc(-c2cccnc2)cs1,.,.,.,.,.,.,/
Cc1ccc2nc(NC(=O)CN3C(=O)NC4(CCCC4)C3=O)sc2c1,.,.,.,.,.,.,/
COc1ccccc1N1CCN(C(=O)c2c(C)cc(=O)oc2C)CC1,.,.,.,.,.,.,/
OCc1ccc(-c2nn(Cc3ccccc3)c3ccccc23)o1,.,.,.,.,.,40.1,29.8
O=C(c1ccc([N+](=O)[O-])s1)N1CCN(c2cccc(Cl)c2)CC1,.,.,.,.,.,.,/
CCOC(=O)C1=CN(Cc2cccc(F)c2)S(=O)(=O)N(C)C1c1ccc(F)c(Cl)c1 (centres undefined),.,.,/,/,.,.,/
CCOC(=O)c1c(C)[nH]c(C(=O)Nc2ccc3c(c2)OCO3)c1C,.,.,.,.,/,43,32
O=C(Nc1ccc2c(c1)OCO2)c1cccc2c1C(=O)N(Cc1cccnc1)C2,.,.,.,.,.,43,34
